High-throughput results from PubChem.
Shown are actives, neighbours in structure and some others; about 2.4% of the full set was active somewhere.
PTHR1 ag = activates the human parathyroid hormone receptor PTHR1. Q03431. HEK293 GP2 PTHR1 cells, GloSensor cAMP luminescence, 1 h. Potency, µM (doses to about 115 µM), inactives show at the highest dose activation, hits mostly activators. hit rate 0.075% among 410,000; also: potency is read from the fitted curve at half-maximal effect; nearly all actives have a fitted effect of over 55% in size
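HEK-293-derived GP2 cells expressing PTHR1 and a GloSensor cAMP reporter, 3,000/well, plated overnight, given luciferin plus IBMX (each 0.5 mM as added) for 1 h at 37 °C, then compound for 1 h at 37 °C. Luminescence was read after 15 min at room temperature.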
TRHR PAM = allosterically enhances the human TRH receptor. TRHR cells, fluo-8 calcium fluorescence, EC20 TRH enhancement. enhancement, % at 2 µM. hit rate 0.66% among 360,000. AID 493056; in the data active = enhancement above about 30%; also: 0% is about no effect
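Enhancer read-out: after compound pinning and an initial kinetic agonist-mode read, an EC20 of TRH (10 nM final) was injected and fluo-8 calcium signal (Ex 480/Em 530) followed at 1 s/cycle for 100 cycles in TRHR-expressing cells.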
TRHR ag = agonists of human TRH receptor | P34981 | TRHR cells, calcium flux fluo-8, FDSS agonist mode | activation, % at 2 µM | hit rate 0.18% among 360,000 | AID 493084; in the data active = activation above about 30%; also: 0% is about no effect
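In this calcium-flux screen, cells bearing human TRHR are dye-loaded with fluo-8, baselined for 10 cycles, then exposed to library compounds; positive kinetic calcium responses during the agonist phase mark hits, with TRH as control.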
HEK293 tox = cytotoxicity counter-screen for GLP-1 receptor inverse agonists. HEK293 cAMP-luciferase reporter cells, luminescence, 24 h. Potency, µM (top dose mostly 38.3 µM), for the others: at the highest dose activity change, negative = inhibition, usual class: inhibitors. hit rate 0.13% among 410,000;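 also: loss of luciferase light is scored as toxicity; potency is read from the fitted curve at half-maximal effect; % is scaled to controls: 0 for no effect and ±100 for the full control effect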
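To flag toxic compounds, the library was rerun on cells for 24 hr at 37 deg C and 5% CO2. Viability-linked luminescence was captured 12 min after adding luciferase detection reagent.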
GLP1R ag = agonists of human GLP-1 receptor; Potency, µM (series often up to 45.6 µM), for the others: top-dose activation, actives largely listed as activators; AID 624172; P43220; HEK293 GLP-1R CRE-luciferase, luminescence, 4-6 h; cells express a hypersensitive GLP-1R form; hit rate 0.007% among 380,000; also: potency is read from the fitted curve at half-maximal effect; % of control where 0% means no effect
Target sequence (P43220 whole entry, looked up): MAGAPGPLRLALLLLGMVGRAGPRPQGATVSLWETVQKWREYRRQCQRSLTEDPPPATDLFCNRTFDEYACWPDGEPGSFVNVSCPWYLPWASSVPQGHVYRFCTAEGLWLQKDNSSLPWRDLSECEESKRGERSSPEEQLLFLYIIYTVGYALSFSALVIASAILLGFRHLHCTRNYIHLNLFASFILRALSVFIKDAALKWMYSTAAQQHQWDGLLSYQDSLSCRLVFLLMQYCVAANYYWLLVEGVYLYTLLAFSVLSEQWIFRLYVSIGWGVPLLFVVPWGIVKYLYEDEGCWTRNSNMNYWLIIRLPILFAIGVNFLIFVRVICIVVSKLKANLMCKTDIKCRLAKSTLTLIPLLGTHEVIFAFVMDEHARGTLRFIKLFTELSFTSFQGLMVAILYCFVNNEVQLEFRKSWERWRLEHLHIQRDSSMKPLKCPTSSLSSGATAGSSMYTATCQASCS
GLP-1R inv ag = GLP-1 receptor (human) inverse agonism. Potency, µM (highest dose often 38.3 µM), inactives show at the highest dose activity change, negative = inhibition, actives largely listed as inhibitors. AID 624417. P43220. HEK293 GLP-1R CRE-luciferase, luminescence, 24 h; GLP-1R form is constitutively active. hit rate 1.6% among 410,000; also: potency is read from the fitted curve at half-maximal effect; % is scaled to controls: 0 for no effect and ±100 for the full control effect; nearly all actives have a fitted effect of over 55% in size
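Constitutively active GLP-1R drives a cAMP-responsive luciferase in stably transfected HEK293 cells; test compounds are added after overnight (12 h) attachment and left 24 hr, and signal loss in luminescence marks inhibition.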
Starred values were filed as active, the others as inactive; i = inactive; ? = inconclusive; nt = not tested or not shown; [ ] = another dose, or the depositor's remark. Unless noted, calls follow the shape of the dose curve; as a rule, active = well fitted curve in the direction sought with a large enough effect; inconclusive = small, poorly fitted or top-dose-only effect, or another doubt; inactive = no such curve, though single readings can be large; an effect the other way counts as inactive or inconclusive.

SMILES	PTHR1 ag	TRHR PAM	TRHR ag	HEK293 tox	GLP1R ag	GLP-1R inv ag
CCCCn1c(N)c(N(CCC(C)C)C(=O)c2c(C)noc2C)c(=O)[nH]c1=O	-24%	-6	0	9%	-11%	5%
CCN1C(=O)NC(c2ccc(Cl)cc2)C2=C1CCCC2=O (configuration not stated)	i	1	0	-4%	10%	1%
CCNc1nc2c(c(=O)n(Cc3ccccc3)c(=O)n2C)n1Cc1ccccc1	i	39*	0	-24%	0%	?
CCOC(=O)C1CCCN(C(=O)COc2ccc(C(=O)c3ccccc3)cc2)C1 (configuration not stated)	i	-7	1	-9%	9%	1.6µM*
CC(C)(C)N(Cc1ccccc1)C(=O)c1cc2ccccc2o1	i	-6	1	-1%	5%	2.2µM*
Cc1[nH]c2ccccc2c1/C=N/NC(=O)c1cccc([N+](=O)[O-])c1	-62%	2	-1	21%	6%	-30%
O=c1[nH]c(CN2CCN(c3ncccn3)CC2)nc2c(Br)cc(Br)cc12	-11%	30*	1	-7%	3%	-29%
CCOc1ccc(N(CC)C(=O)CCc2nc(-c3ccccc3F)no2)cc1	-13%	-7	-1	-8%	nt	?
Cc1oc2c(c1C(=O)c1ccccc1)C(=O)C(=O)c1ccccc1-2	-12%	-5	0	?	-51%	4.5µM*
CCN(CC)c1ccc(NC(=O)CN2CCN(CC(=O)Nc3ccc(F)cc3)CC2)cc1	i	-5	0	-5%	-2%	13µM*
O=C(c1cccc(Br)c1)c1cn(-c2ccccc2)nc1C(=O)c1ccccc1	i	4	1	7%	0%	3.5µM*
CN(C)c1ccc(/C=C/C(=O)c2cccc(Br)c2)cc1	-46%[57.5 µM]	-10	148*	65%	-8%	-3%
CN(CC(=O)Nc1ccccc1Cl)C(=O)c1ccc(Cl)c(S(=O)(=O)N2CCCCCC2)c1	-31%	nt	nt	-16%	13%	?
CCN(Cc1ccccc1)C(=O)CN1C(=O)NC(CC)(c2ccc(F)cc2)C1=O (configuration not stated)	-14%	31*	0	-1%	12%	-18%
CC(C)(C)OC(=O)N1CCN(C(=O)c2[nH]cnc2C(=O)N[C@@H](Cc2ccccc2)C(=O)OCc2ccccc2)CC1	-20%	-11	0	8%	6%	1%
O=[N+]([O-])c1ccccc1Oc1ccc(C(F)(F)F)cn1	-6%	-5	-1	-3%	16%	11%
CC1=C(C(=O)NC(C)CCc2ccccc2)C2(CCC(C)CC2)OC1=O (configuration not stated)	-16%	-1	0	8%	13%	8.9µM*
N=C1/C(=C\c2coc3ccccc3c2=O)C(=O)N=C2SC=CN12	-43%	53*	199*	-38%	-4%	-12%
NS(=O)(=O)c1ccc(CCNS(=O)(=O)c2cccs2)cc1	i	-6	0	-3%	-7%	3%
CC(=O)NCc1c(Cl)cccc1-n1cccc1	-2%[57.5 µM]	nt	nt	12%	3%	5%
CC[n+]1c(/C=C/c2c[nH]c3ccccc23)ccc2cc(C)ccc21	-17%	12	9	?	-7%	10µM*
CC(=O)Nc1ccc(S(=O)(=O)NC2CC(=O)N(c3ccc4c(c3)OCCO4)C2)cc1 (configuration not stated)	i	40*	0	-9%	9%	-8%
COc1cccc(NC(=S)NNC(=O)Cn2nc([N+](=O)[O-])cc2C)c1	i	41*	0	9%	-8%	7%
